Assay results from PubChem BioAssay AID1259421 (Broad Institute, 2018).
Values joined by “and” are separate entries in the source; they are usually repeats but may differ in a detail not shown here. Equal entries are not always repeated. The campaign covered roughly 6,400 compounds. About 610 (9.5%) were called active. Cut-off read from the data, not from the text of the source: active = activity change below about -70%; inconclusive = no clear call, values can overlap the other calls; inactive = above that. Many of the other results were omitted from the sample, so actives are more common in it than they were. A structure can be active in one record and inactive in another.

Experiment: T. gondii ME49Luc in HeLa cells, luciferase assay, 72 h, no IFN-y (AID 1259421)
Conditions: stronger effect = lower value, concentration not given here

**Q.** With `O=c1c2c(c1=O)N(CCP(=O)(O)O)CCCN2` as the compound, how does the activity change, negative = inhibition read?
**A.** Its activity change, negative = inhibition is 4.23% (inactive).

**Q.** For `COc1cc2nccc(Oc3ccc(NC(=O)NC4CC4)c(Cl)c3)c2cc1C(N)=O`, which activity change, negative = inhibition is on record?
**A.** The activity change, negative = inhibition was 6.94% (inactive) and -7.61% (inactive).

**Q.** With `C[C@H](CCC(=O)O)[C@@H]1CC[C@H]2[C@@H]3CC[C@@H]4C[C@H](O)CC[C@]4(C)[C@H]3CC[C@@]21C` as the compound, how does the activity change, negative = inhibition read?
**A.** The activity change, negative = inhibition was 11.8% (inactive).

**Q.** For `C[C@H](NC(=O)/C(C#N)=C/c1cccc(Br)n1)c1ccccc1`, which activity change, negative = inhibition is on record?
**A.** Its activity change, negative = inhibition is -73.9% (active).

**Q.** Which activity change, negative = inhibition does the source give for `CC(=O)OCC(=O)[C@@]1(O)CCC2C3CCC4=CC(=O)C=C[C@]4(C)[C@@]3(F)[C@@H](O)C[C@@]21C` (stereo partly specified) here?
**A.** Its activity change, negative = inhibition is -18.2% (inactive).

**Q.** For `COc1cccc(C=NC=Nc2cccc(OC)c2)c1`, which activity change, negative = inhibition is on record?
**A.** The activity change, negative = inhibition was 10.3% (inactive).

**Q.** With `CN1[C@@H]2CC(OC(=O)[C@H](CO)c3ccccc3)C[C@H]1[C@H]1O[C@H]12` (stereo partly specified) as the compound, how does the activity change, negative = inhibition read?
**A.** Its activity change, negative = inhibition is 23.8% (inactive).

**Q.** Which activity change, negative = inhibition does the source give for `COc1cc([C@@H]2c3cc4c(cc3C(OC3OC5COC(C)OC5C(O)C3O)C3OCC(=O)[C@@H]32)OCO4)cc(OC)c1O` (stereo partly specified) here?
**A.** Its activity change, negative = inhibition is -24.1% (inactive).

**Q.** For `C[C@]12CCC3c4ccc(OC(=O)c5ccccc5)cc4CCC3C1CC[C@@H]2O` (stereo partly specified), which activity change, negative = inhibition is on record?
**A.** Its activity change, negative = inhibition is -85.4% (active).

**Q.** With `O=C(O)c1ccc(Nc2ncc3c(n2)-c2ccc(Cl)cc2C(c2c(F)cccc2F)=NC3)cc1` as the compound, how does the activity change, negative = inhibition read?
**A.** Its activity change, negative = inhibition is -36.4% (inactive).

**Q.** With `CCCC(=O)O` as the compound, how does the activity change, negative = inhibition read?
**A.** The activity change, negative = inhibition was 16.3% (inactive) and 10.7% (inactive).

**Q.** With `NC(N)=NCCC[C@H](N)C(=O)NCC(=O)N[C@@H](CC(=O)O)C(=O)N[C@@H](CO)C(=O)O` as the compound, how does the activity change, negative = inhibition read?
**A.** Its activity change, negative = inhibition is 12.1% (inactive).

**Q.** For `NS(=O)(=O)c1cc2c(cc1Cl)NC=NS2(=O)=O`, which activity change, negative = inhibition is on record?
**A.** The activity change, negative = inhibition was -6.64% (inactive) and 2.69% (inactive).

**Q.** For `COc1cc2c(cc1O)CC[C@@H]1[C@@H]2CC[C@]2(C)[C@@H](O)CC[C@@H]12`, which activity change, negative = inhibition is on record?
**A.** Its activity change, negative = inhibition is -44.5% (inactive).

**Q.** Which activity change, negative = inhibition does the source give for `CC(C)(C)NC[C@@H](O)COc1nsnc1N1CCOCC1` here?
**A.** Its activity change, negative = inhibition is 15.6% (inactive) and -4.63% (inactive).

**Q.** For `O=C(O)c1cc(=O)c2c3nc4ccccc4oc-3cc(=O)c2[nH]1`, which activity change, negative = inhibition is on record?
**A.** Its activity change, negative = inhibition is 1.96% (inactive).

**Q.** For `O=C(/C=C/c1ccccc1)c1ccc(O)cc1`, which activity change, negative = inhibition is on record?
**A.** Its activity change, negative = inhibition is -8.89% (inactive).

**Q.** Which activity change, negative = inhibition does the source give for `CC(C)NC(=O)COc1cccc(-c2nc(Nc3ccc4[nH]ncc4c3)c3ccccc3n2)c1` here?
**A.** Its activity change, negative = inhibition is -49.1% (inactive).

**Q.** Which activity change, negative = inhibition does the source give for `C[N@+]12CCCC[C@@H]1CCC(=C(c1cccs1)c1cccs1)C2` here?
**A.** Its activity change, negative = inhibition is 13.6% (inactive).

**Q.** For `Cc1c(OCC(F)(F)F)ccnc1C[S@@](=O)c1nc2ccccc2[nH]1`, which activity change, negative = inhibition is on record?
**A.** The activity change, negative = inhibition was 83.6% (inactive).

**Q.** Which activity change, negative = inhibition does the source give for `N#CC(C#N)=C(N)/C(C#N)=C/c1cc(O)c(O)c(O)c1` here?
**A.** Its activity change, negative = inhibition is 5.32% (inactive).

**Q.** With `COC(=O)Nc1nc2ccc(C(=O)c3ccccc3)cc2[nH]1` as the compound, how does the activity change, negative = inhibition read?
**A.** Its activity change, negative = inhibition is -65.6% (inactive) and -76% (active).

**Q.** Which activity change, negative = inhibition does the source give for `COc1cc2ncnc(Nc3ccc(F)c(Cl)c3)c2cc1OCCCN1CCOCC1` here?
**A.** Its activity change, negative = inhibition is 15.9% (inactive).

**Q.** With `O=c1n(CC2CO2)c(=O)n(CC2CO2)c(=O)n1CC1CO1` (stereo unspecified) as the compound, how does the activity change, negative = inhibition read?
**A.** The activity change, negative = inhibition was 36.1% (inactive).

**Q.** For `CC(=O)O[C@H]1C[C@@]2(C)[C@@H](C[C@@H](O)[C@H]3[C@@]4(C)CC[C@@H](O)[C@@H](C)C4CC[C@@]32C)/C1=C(/CCC=C(C)C)C(=O)O` (stereo partly specified), which activity change, negative = inhibition is on record?
**A.** The activity change, negative = inhibition was -17.8% (inactive).

**Q.** Which activity change, negative = inhibition does the source give for `CC[C@@]1(O)C(=O)OCc2c1cc1n(c2=O)Cc2c-1nc1cc(F)c(C)c3c1c2[C@@H](N)CC3` here?
**A.** Its activity change, negative = inhibition is -89.9% (active).

**Q.** For `C[C@]12C=CC(=O)C=C1CCC1C2C(=O)C[C@@]2(C)C1CC[C@]2(O)C(=O)CO` (stereo partly specified), which activity change, negative = inhibition is on record?
**A.** The activity change, negative = inhibition was -0.495% (inactive).

**Q.** Which activity change, negative = inhibition does the source give for `O=c1[nH]c(=O)n([C@H]2C[C@H](O)[C@@H](CO)O2)cc1F` here?
**A.** The activity change, negative = inhibition was -81.1% (active).

**Q.** For `O=C1Nc2cc(Cl)ccc2Oc2ccccc21`, which activity change, negative = inhibition is on record?
**A.** The activity change, negative = inhibition was 13.7% (inactive).

**Q.** Which activity change, negative = inhibition does the source give for `CC(=O)c1cc([N+](=O)[O-])c(Sc2ccc(F)cc2F)s1` here?
**A.** The activity change, negative = inhibition was -85.3% (active).

**Q.** For `CC(C)Oc1ccc(-c2cnc3c(-c4ccnc5ccccc45)cnn3c2)cc1`, which activity change, negative = inhibition is on record?
**A.** Its activity change, negative = inhibition is -49.1% (inactive).

**Q.** Which activity change, negative = inhibition does the source give for `Cc1ccc(/C=N/NC(=O)c2ccccc2Oc2ccccc2)o1` here?
**A.** Its activity change, negative = inhibition is 8.19% (inactive).

**Q.** Which activity change, negative = inhibition does the source give for `O=C(O)[C@H](O)[C@@H](O)[C@H](O[C@@H]1O[C@H](CO)[C@H](O)[C@H](O)[C@H]1O)[C@H](O)CO` here?
**A.** Its activity change, negative = inhibition is 11.1% (inactive).

**Q.** For `Nc1ccc(-c2cccc3c(=O)cc(N4CCOCC4)oc23)cc1`, which activity change, negative = inhibition is on record?
**A.** The activity change, negative = inhibition was 3.1% (inactive) and -4.84% (inactive).

**Q.** Which activity change, negative = inhibition does the source give for `COC(=O)C[C@H]1C(C)(C)[C@@H](OC(C)=O)[C@@H]2CC3=C4CC(=O)O[C@@H](c5ccoc5)[C@]4(C)CCC3[C@@]1(C)C2=O` (stereo partly specified) here?
**A.** The activity change, negative = inhibition was 13.2% (inactive).

**Q.** Which activity change, negative = inhibition does the source give for `O=C(O)/C=C/c1ccc(Cn2ccnc2)cc1` here?
**A.** The activity change, negative = inhibition was -0.196% (inactive) and 8.1% (inactive).

**Q.** Which activity change, negative = inhibition does the source give for `CCCCC/C=C\C/C=C\CCCCCCCC(=O)NCCCC(=O)O` here?
**A.** Its activity change, negative = inhibition is 8.14% (inactive).

**Q.** Which activity change, negative = inhibition does the source give for `Cc1ccc2c(Br)cc(Br)c(OC(=O)c3ccccc3)c2n1` here?
**A.** The activity change, negative = inhibition was -89.9% (active).

**Q.** With `CCCCCC/C=C\CCCCCCCc1cccc(O)c1C(=O)O` as the compound, how does the activity change, negative = inhibition read?
**A.** Its activity change, negative = inhibition is 6.32% (inactive).

**Q.** For `CCCCCCCCCCCCCCCC[N+](C)(C)Cc1ccccc1`, which activity change, negative = inhibition is on record?
**A.** Its activity change, negative = inhibition is -3.66% (inactive).

**Q.** For `CCCCN(Cc1ccc(C(=O)NO)cc1)C(=O)Nc1ccccc1`, which activity change, negative = inhibition is on record?
**A.** The activity change, negative = inhibition was -84.4% (active).

**Q.** For `Nc1nc(NCCc2ccc(O)cc2)nc2nc(-c3ccco3)nn12`, which activity change, negative = inhibition is on record?
**A.** Its activity change, negative = inhibition is -78.9% (active) and -90.1% (active).

**Q.** For `CCC[C@@H](NC(=O)N1C(=O)C(CC)(CC)[C@@H]1Oc1ccc(C(=O)N2CCN(C)CC2)cc1)c1ccc2c(c1)OCO2`, which activity change, negative = inhibition is on record?
**A.** The activity change, negative = inhibition was 4.37% (inactive).

**Q.** Which activity change, negative = inhibition does the source give for `O=c1cc(O)c(Cl)c[nH]1` here?
**A.** Its activity change, negative = inhibition is 4.32% (inactive).

**Q.** For `O=C(NC(Cc1c[nH]c2ccccc12)C(=O)O)c1ccc(Cl)cc1` (stereo unspecified), which activity change, negative = inhibition is on record?
**A.** The activity change, negative = inhibition was 4.2% (inactive).

**Q.** With `COC(=O)C1=C(C)NC(C)=C(C(=O)O[C@H]2CCN(Cc3ccccc3)C2)[C@H]1c1cccc([N+](=O)[O-])c1` as the compound, how does the activity change, negative = inhibition read?
**A.** The activity change, negative = inhibition was 0.473% (inactive).

**Q.** Which activity change, negative = inhibition does the source give for `CC(N)=NCCCC[C@H](N)C(=O)O` here?
**A.** Its activity change, negative = inhibition is 11.5% (inactive).

**Q.** For `O=C(O)c1ccc2cc(-c3ccc(O)c(C45CC6CC(CC(C6)C4)C5)c3)ccc2c1`, which activity change, negative = inhibition is on record?
**A.** Its activity change, negative = inhibition is -56% (inactive).

**Q.** For `CC(C)Oc1ccc2c(=O)cc(-c3ccccc3)oc2c1`, which activity change, negative = inhibition is on record?
**A.** The activity change, negative = inhibition was 458% (inactive).

**Q.** With `CN(Cc1ccccc1)C(=O)C(Cc1ccc2ccccc2c1)NC(=O)C1CCCN1C(=O)Nc1ccccc1[N+](=O)[O-]` (stereo unspecified) as the compound, how does the activity change, negative = inhibition read?
**A.** The activity change, negative = inhibition was 0.794% (inactive).

**Q.** Which activity change, negative = inhibition does the source give for `O[C@H]([C@H](O)[C@@H]1CO1)[C@H]1CO1` here?
**A.** The activity change, negative = inhibition was 5.39% (inactive).
